# Screening results (PubChem BioAssay)
# WRN inhibitor: blocks human WRN helicase; Q14191; WRN helicase unwinding, fluorescent forked duplex, kinetic; Potency, µM (series often up to 114 µM), for inactives: top-dose activity change, negative = inhibition, usual class: inhibitors; hit rate 0.46% among 360,000; AID 651768; note: % is set by controls: 0 for no effect and ±100 for the full control effect; nearly all actives have a fitted effect of over 55% in size
#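 WRN at 20 nM final preincubated with compound 15 min at room temperature; reaction started with 100 nM fluorophore/quencher forked duplex oligonucleotide and 2 mM ATP final. Unwinding followed kinetically by red fluorescence (ex 525, em 598 nm).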
# Pol beta inh: inhibitors of human DNA polymerase beta; P06746; Pol beta primer extension/strand displacement, fluorescence kinetic; Potency, µM (series often up to 114 µM), for inactives: at the highest dose activity change, negative = inhibition, hits mostly inhibitors; hit rate 1.3% among 340,000; note: % is set by controls: 0 for no effect and ±100 for the full control effect
#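 Homogeneous kinetic assay of primer extension and strand displacement by 10 nM Pol beta, preincubated 15 min at room temperature with compound before 50 nM substrate (final) was added. Read at 0 and 10 min; four-parameter Hill fit.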
# POLH inh: inhibitors of human DNA polymerase eta | Q9Y253 | recombinant Pol eta, fluorescent DNA replication assay | Potency, µM (series often up to 114 µM), inactives show top-dose activity change, negative = inhibition, most hits filed as inhibitors | hit rate 1.2% among 390,000 | AID 588591; note: % is set by controls: 0 for no effect and ±100 for the full control effect
#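 Pol eta at 10 nM preincubated with compounds 15 min at room temperature; reaction started with fluorescent substrate (50 nM final) and read kinetically at 0 and 10 min.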
# POLK inh: blocks human DNA polymerase kappa activity; AID 588579; purified Pol kappa, fluorescent DNA synthesis assay, 10 min; hit rate 0.53% among 400,000; Potency, µM (series often up to 107 µM), without a hit: top-dose activity, negative = inhibition, usual class: inhibitors; note: % is set by controls: 0 for no effect and ±100 for the full control effect
#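 Inhibition of 10 nM Pol kappa is measured by a fluorescent read-out at 0 and 10 min following addition of 50 nM substrate (final), with a 15-min room-temperature compound preincubation.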
# Pol iota inh: inhibitors of human DNA polymerase iota; hit rate 1% among 390,000; Pol iota fluorescent replication assay, 10 min; Potency, µM (highest dose often 115 µM), for inactives: at the highest dose activity, negative = inhibition, hits mostly inhibitors; AID 588590
# Target sequence (Q9UNA4 whole entry, looked up): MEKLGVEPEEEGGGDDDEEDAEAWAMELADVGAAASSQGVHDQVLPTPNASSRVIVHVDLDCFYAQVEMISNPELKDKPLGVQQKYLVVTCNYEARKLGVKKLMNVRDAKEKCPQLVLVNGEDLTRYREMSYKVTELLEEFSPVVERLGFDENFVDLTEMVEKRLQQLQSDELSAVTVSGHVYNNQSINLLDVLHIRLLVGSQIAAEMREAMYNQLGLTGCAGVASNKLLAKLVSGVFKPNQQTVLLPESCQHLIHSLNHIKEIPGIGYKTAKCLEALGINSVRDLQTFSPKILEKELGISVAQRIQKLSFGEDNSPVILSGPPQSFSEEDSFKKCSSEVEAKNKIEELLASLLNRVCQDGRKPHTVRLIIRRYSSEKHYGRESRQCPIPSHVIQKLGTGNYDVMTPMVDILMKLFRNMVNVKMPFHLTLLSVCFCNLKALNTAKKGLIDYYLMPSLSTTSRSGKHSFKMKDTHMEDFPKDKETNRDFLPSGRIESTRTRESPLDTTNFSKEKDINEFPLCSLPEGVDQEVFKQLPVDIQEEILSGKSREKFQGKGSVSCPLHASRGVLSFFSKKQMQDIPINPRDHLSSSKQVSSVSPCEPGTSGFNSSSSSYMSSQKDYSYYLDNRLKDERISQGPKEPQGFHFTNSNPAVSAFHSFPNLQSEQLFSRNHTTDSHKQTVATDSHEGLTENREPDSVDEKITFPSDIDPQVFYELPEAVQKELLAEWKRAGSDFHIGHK
#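 Pol iota at 10 nM preincubated 15 min with compounds at room temperature; reaction started with fluorescent substrate, 50 nM final. Fluorescence read kinetically at 0 and 10 min; buffer-only wells as negative control.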
# FEN1 inh: inhibitors of human flap endonuclease 1. Potency, µM (top dose mostly 114 µM), inactives show at the top dose activity change, negative = inhibition, hits mostly inhibitors. AID 588795. Recombinant FEN1 flap cleavage, fluorescence, 15 min. P39748. hit rate 0.35% among 390,000; note: % is set by controls: 0 for no effect and ±100 for the full control effect; nearly all actives have a fitted effect of over 65% in size
#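 In this screen, 50 nM flap DNA substrate was added to 10 nM FEN1 pretreated with compound for 15 min at room temperature; cleavage was followed with reads at 0 and 15 min, and Hill fitting gave concentration–response parameters.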
# Starred values were filed as active, the others as inactive; ? = inconclusive; / = no result given; [ ] = another dose, or the depositor's remark. The list is not random: actives were taken first. Their share in the collection is about 2.4%. Calls come from the whole dose curve; as a rule, active = well fitted curve in the direction sought with a large enough effect; inconclusive = small, poorly fitted or top-dose-only effect, or another doubt; inactive = no such curve, though single readings can be large; an effect the other way counts as inactive or inconclusive. Potency is the fitted concentration of half-maximal effect.
SMILES,WRN inhibitor,Pol beta inh,POLH inh,POLK inh,Pol iota inh,FEN1 inh
Cc1cc(C)c2c(NC(=O)c3ccccc3Cl)c(C(=O)NCc3ccc(Cl)cc3)sc2n1,/,22µM*,/,-16%,-20%,-19%
Cc1cc(Cl)ccc1N=c1ssnc1Cl,50µM*,10%,-18%,0%,?,1%
CCOC(=O)NC1(Nc2cccc(Cl)c2)Oc2ccccc2O1,-17%,4%,-11%,?,25µM*,1%
COC(=O)c1ccc(COc2ccc3c(C)c(C)c(=O)oc3c2)o1,-6%,56µM*,-15%,-6%,?,-20%
Cc1c(NC(=O)c2cnn3c2NC(c2ccccc2)CC3C(F)(F)F)c(=O)n(-c2ccccc2)n1C (centres undefined),-17%,30%,-3%,-14%,6%,1%
CC(C)(C)NC(=O)COC(=O)c1cc(F)c(F)cc1Cl,-2%,1%,-4%,-7%,19%,-3%
CCOc1ccccc1NC(=O)C1CCCN(S(=O)(=O)c2ccc(OC)c(C)c2)C1 (centres undefined),-4%,0%,-17%,-5%,7%,-1%
NC(=O)CC(NC(=O)Cc1cccc2ccccc12)c1ccc(NC2CCN(Cc3ccccc3)CC2)c([N+](=O)[O-])c1 (centres undefined),-13%,50µM*,-3%,-7%,-28%,2%
O=C(O)c1ccccc1SC1CC(=O)N(C2CCCCC2)C1=O (centres undefined),-5%,26%,-27%,-7%,32%,19%
O=C(CCS(=O)(=O)c1ccc(Cl)cc1)Nc1ccccc1Br,-2%[57.1 µM],-1%,-13%,-4%,1%,1%
Cc1ccc2nc3c(c(C(=O)O)c2c1)CCC3,-10%[57.1 µM],45µM*,32µM*,-43%,?,?
CC1OC(OCC2OC(Oc3c(-c4ccc(O)c(O)c4)oc4cc(O)cc(O)c4c3=O)C(O)C(O)C2O)C(O)C(O)C1O (centres undefined),/,/,/,6.3µM*,/,/
CC(C)N(C)C1=CC(=O)C(N(C)C(C)C)=CC1=O,-34%,/,8%,?,45µM*,3%
Cc1nn(-c2ncc(C(F)(F)F)cc2Cl)c(=O)n1-c1cccc(Cl)c1,-1%,3%,-6%,-4%,13%,7%
Cc1cc(C(=O)COC(=O)c2ccco2)c(C)n1Cc1ccco1,-14%,-13%,?,?,?,13%
NC(=O)c1ccsc1NC(=O)CN1C(=O)NC2(CCCC2)C1=O,-5%,/,-15%,-7%,-1%,-7%
O=C1NC(=S)SC1=Cc1ccccc1Cl,-34%,/,-2%,-12%,?,-9%
Cc1nnc(N/N=C/c2cccc(OCc3ccc(Cl)c(Cl)c3)c2)n1N,-6%,-8%,?,-6%,6.3µM*,-21%
Cc1cc(C)cc(N2C(=O)C=CC2=O)c1,20µM*,/,-6%,-12%,-1%,-13%
NS(=O)(=O)c1ccc(CNS(=O)(=O)c2cc(C(=O)O)ccc2Cl)cc1,-19%[57.1 µM],?,20µM*,-70%,?,-11%
NC(=O)C(CC(=O)O)NC(=O)[C@@H]1CCCNc2c(I)cc([N+](=O)[O-])cc2C(=O)N[C@@H](CO)C(=O)N[C@@H](Cc2ccc(O)cc2)C(=O)N1 (some centres undefined),?,-24%,16µM*,50µM*,?,-9%
CCNC(=O)c1c(NC(=O)C2COc3ccccc3O2)sc2c1CCCC2 (centres undefined),8%,14%,3%,-21%,16%,-1%
Cc1cc(=O)oc2cc(OCc3ccc(C(=O)OCC(=O)N(C)C4CCS(=O)(=O)C4)cc3)ccc12 (centres undefined),-8%,?,-17%,-12%,-11%,-12%
COc1ccc(NCc2ccc([N+](=O)[O-])s2)cc1,-13%,22µM*,-7%,-27%,-11%,-24%
COc1cc(/C=C/C(=O)c2ccc3c(c2)OCO3)cc(Cl)c1O,-3%[11.6 µM],40µM*,40µM*,?,20µM*,-3%
SMILES,WRN inhibitor,Pol beta inh,POLH inh,POLK inh,Pol iota inh,FEN1 inh
COc1cccc(Cn2cccc(NC(=O)Nc3ccccc3C)c2=O)c1,0%[11.6 µM],-28%,-5%,4%,13µM*,-32%
COC(=O)Cn1c(CCS(=O)(=O)c2ccc(C)c(C)c2)nc2ccccc21,-6%,1%,-1%,-12%,24%,2%
C=CC(C)(C)c1[nH]c2ccccc2c1C1=C(O)C(=O)C(c2c[nH]c3c(CC=C(C)C)cccc23)=C(O)C1=O,/,/,/,1.4µM*,/,/
CC(C)CN(C(=O)C1CC1)c1c(N)n(Cc2ccccc2)c(=O)[nH]c1=O,5%,/,-11%,-7%,34%,1%
CCCCCC(=O)NNC(=O)c1ccc(-c2ccccc2)cc1,-8%,40µM*,-4%,-29%,?,1%
Cc1nn(-c2ccc(F)cc2)c(Cl)c1C(=O)OC(C)C(=O)N(C)C1CCCCC1 (centres undefined),-4%,/,-8%,-11%,-14%,0%
CCOc1ccc2nc(Cl)c(C3CC(c4ccc(C)cc4)=NN3C(=O)CCCC(=O)O)cc2c1 (centres undefined),/,22µM*,?,-22%,18%,-17%
CCOC(=O)Cc1cc(=O)n2[nH]c(C)c(-c3ccccc3)c2n1,-11%[57.1 µM],?,5%,?,?,-8%
COc1ccccc1CN1CCN(C(=O)c2ccncc2)CC1,-11%,-15%,-4%,2%,8%,-8%
CCCN1CN=C(Nc2nc3ccccc3o2)NC1,-6%,-7%,-16%,3%,58%,-4%
O=C(N/N=C/c1ccoc1)c1ccccc1O,-9%[11.6 µM],22µM*,45µM*,?,?,7%
CCCCCCCCCCCCCCCC[n+]1cccc2ccccc21,?,27%,-23%,-16%,?,79µM*
O=C(Nc1cccc(C(F)(F)F)c1)/C(=C\c1ccco1)NC(=O)c1cccs1,-4%,4%,-19%,-9%,24%,2%
CC(=O)N1CCOc2ccc(S(=O)(=O)NCc3ccc(F)cc3)cc21,-5%[11.6 µM],100µM*,56µM*,-42%,71µM*,15%
CC(CC1CC(C)(C)OC1=O)C(=O)Nc1ccc([N+](=O)[O-])cc1 (centres undefined),1%,50%,-7%,-14%,16%,-5%
CC(OC(=O)c1cccc(O)c1)C(=O)N(C)Cc1ccccc1 (centres undefined),-10%,/,0%,-3%,14%,-3%
